# Sampled rows, rich in hits. Any-hit rate of the full collection: about 3.9%.
# USP2a inh: inhibitors of human ubiquitin-specific protease USP2a | O75604 | USP2 core, Ub-CHOP2 coupled fluorogenic reporter, 485/531 | Potency, µM (highest dose often 38.3 µM), for inactives: top-dose activity change, negative = inhibition, usual class: inhibitors | actives 0.01% (n = 330,000);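 further: potency means the concentration at half of the fitted maximal effect; plate controls were DMSO wells for no effect and full inhibition by NEM control for full effect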
#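 USP2 core (10nM final) preincubated 30min RT with compound in 20mM Tris-HCl pH 8.0, 2mM CaCl2, 2mM beta-mercaptoethanol, 0.05% CHAPS; 25nM Ub-CHOP2 plus 25nM reporter substrate added, fluorescence (Ex485/Em531) read after 60min.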
# D1 PAM: potentiators of human D1 dopamine receptor. P21728. HEK293 TREx D1 cells, calcium flux, dopamine EC20 potentiation. potentiation, % at 10 µM. actives 0.036% (n = 360,000). AID 504651; in the data active means potentiation above about 30%; further: 0% is about no effect
# Target sequence (P21728 whole entry, looked up): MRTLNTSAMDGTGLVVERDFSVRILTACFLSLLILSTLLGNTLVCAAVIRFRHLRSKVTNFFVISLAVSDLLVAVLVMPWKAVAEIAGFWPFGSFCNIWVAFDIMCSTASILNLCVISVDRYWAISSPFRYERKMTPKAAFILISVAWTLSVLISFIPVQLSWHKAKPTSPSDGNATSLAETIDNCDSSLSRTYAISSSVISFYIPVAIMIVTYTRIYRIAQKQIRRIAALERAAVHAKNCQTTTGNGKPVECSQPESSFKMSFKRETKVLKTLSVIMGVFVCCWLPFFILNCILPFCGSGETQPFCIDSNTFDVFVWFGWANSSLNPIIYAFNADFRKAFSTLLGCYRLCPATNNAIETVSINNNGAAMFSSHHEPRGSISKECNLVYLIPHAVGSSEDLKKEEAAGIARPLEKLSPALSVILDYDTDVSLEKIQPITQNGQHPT
# GALK inhibitor: galactokinase (human) inhibition; actives 0.007% (n = 270,000); Purified GALK, Kinase-Glo residual ATP luminescence; Potency, µM (highest dose often 57.5 µM), for inactives: at the top dose activity change, negative = inhibition, most hits filed as inhibitors; P51570; further: potency means the concentration at half of the fitted maximal effect; on the % scale 0 is the no-effect control and ±100 the full control effect
#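 The enzyme phosphorylates galactose (100 uM) using ATP (35 uM); inhibition is detected as higher residual ATP, quantified by bioluminescence after 1 h reaction at room temperature, pH 8.0.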
# D1 ag: human D1 receptor agonism; actives 1% (n = 360,000); HEK293 T-REx D1 cells, calcium flux, agonist mode; activation, % at 2 µM; in the data active means activation above about 30%; further: 0% is about no effect
#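 Agonism was scored from calcium flux recorded over 180 s (1 read/s) after pintool compound addition, following a 10-cycle baseline. Cells were inducible force-coupled HEK293 TREx D1, plated overnight at 30 C and loaded with no-wash calcium dye.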
# D1 antagonist: antagonists of human D1 dopamine receptor; HEK293 TREx D1 cells, calcium flux, dopamine EC80; stronger effect = lower value; activity change, negative = inhibition, % at 10 µM; actives 3.2% (n = 360,000); in the data active means activity change below about -30%; further: on the % scale 0 is the no-effect control and ±100 the full control effect
#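 Using tetracycline-induced force-coupled D1 Hek293 cells and a calcium dye, signals were followed for 180 s after compound, then for 180 s after EC80 dopamine, to detect inhibitors.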
# Eya2 phos inh: blocks the phosphatase activity of human Eya2 | O00167 | recombinant Eya2, OMFP fluorescence dephosphorylation (OMFP is methylfluorescein phosphate) | Potency, µM (top dose mostly 76.9 µM), for the others: top-dose activity, negative = inhibition, actives largely listed as inhibitors | actives 0.006% (n = 330,000); further: potency means the concentration at half of the fitted maximal effect; on the % scale 0 is the no-effect control and ±100 the full control effect
#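 Eya2 (0.2 uM) preincubated 10 min at ambient with compound, then OMFP substrate added at 50 uM; 10 min reaction in 50 mM HEPES pH 7.5, 50 mM NaCl, 5 uM MgCl2, 0.05% BSA, 1 mM DTT. Fluorescence read at Ex 485/Em 525 nm.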
# Active calls of the source: *; ? = inconclusive; / = no result given; ! = a repeat was not active. Unless noted, the call rests on the fitted dose curve; in most records, active means well fitted inhibition curve with a large enough effect; inconclusive means small, poorly fitted or top-dose-only effect, or effect the other way; inactive means flat fitted curve, though single readings scatter.
SMILES,USP2a inh,D1 PAM,GALK inhibitor,D1 ag,D1 antagonist,Eya2 phos inh
COc1cc2ccccc2cc1C(=O)N1CCN(c2nc3c(F)cc(F)cc3s2)CC1,/,3,/,-1,/,/
O=C(CCCSc1nc2ccccc2[nH]1)NC1CCCCC1,2%,-2,-1%,2,6,16%
COC(=O)c1cc2c(s1)c1cnn(Cc3ccccc3F)c(=O)c1n2C,-1%,-4,/,5,-21,1%
CS(=O)(=O)c1ncc(Cl)c(C(=O)Nc2ccc3ccccc3c2)n1,-1%,-10,3%,3,-33*,1%
CNc1snc(C)c1C(=O)OCC(=O)N(C)Cc1ccccc1,3%,-7,/,14,-43*,?
O=C(CSc1nnc(CNc2cccc(Cl)c2)o1)OC1CCCCC1,0%,-9,0%,5,-18,-7%
COc1cc(CNCCc2ccccc2)ccc1OCc1ccc(Cl)nc1,-1%,-2,-3%,17,-9,6%
Cc1ccc2nc3c(c(Nc4ccc(C)c(C)c4)c2c1)CCC3,/,1,/,-1,-5,/
CC(C)c1ccc(/C=C2\NC(=S)N(Cc3cccnc3)C2=O)cc1,1%,-4,9%,0,-37*,3%
Cc1ccc(Nc2nc(N)c([N+](=O)[O-])c(N3CCOCC3)n2)cc1,0%,1,-1%,3,-10,0%
COC(=O)c1sccc1NC(=O)Nc1ccccc1OC,-1%,-8,4%,-1,-80*,1%
CCSc1nsc(NC(=O)Nc2ccc(F)cc2F)n1,-5%,-12,6%,24,-16,-8%
Cc1oc(-c2cccc(Cl)c2)nc1CS(=O)(=O)CC(=O)NCCN1CCOCC1,2%,-1,/,2,-33*,15%
CC1(c2ccc3noc(-c4ccc(F)cc4)c3c2)OCCO1,15%,3,4%,6,-10,3%
CCCNc1c(F)c(F)c2c(C)c3ccccc3nc2c1F,17%,-6,-6%,41*,4,10%
CCOC(=O)Cn1c(=O)n(CC2CCCO2)c2nc(-c3ccccc3)nc(C(N)=O)c21 (stereo not drawn),/,2,/,2,13,/
CC(=O)c1c(O)cc(O)c(C(C)=O)c1O,-1%,-7,-2%,3,-45*,5%
CCNC(=S)Nc1ccc(N(c2ccccc2)C(C)C)cc1,0%,-8,0%,1,-1,10%
CCN1CCN(C(c2cccc(F)c2)c2c(O)cc(C)n(Cc3ccco3)c2=O)CC1 (stereo not drawn),/,-2,/,-1,-3,/
COc1ccccc1-c1nc2c(c(SCC(=O)Nc3ccccc3F)n1)Cc1c(CO)cnc(C)c1O2,/,1,/,0,7,/
CC(C)C(NS(=O)(=O)c1cccc(C(F)(F)F)c1)C(=O)N1CCc2ccccc2C1 (stereo not drawn),0%,0,5%,4,-2,-24%
O=C(O)c1ccc(Nc2nc3ccccc3n3cnnc23)cc1,/,-2,/,-1,-5,/
CCc1ccc(-c2cc(C)no2)cc1S(=O)(=O)NCCN1CCC(C)CC1,1%,-2,-3%,6,-13,-17%
O=C(Nc1nc(-c2cccs2)cs1)C1=COCCO1,2%,-5,-4%,0,-82*,-3%
Cc1ccc(Nc2ccc(N3CCN(C(=O)c4ccc([N+](=O)[O-])cc4Cl)CC3)nn2)cc1,/,-1,/,0,/,/
SMILES,USP2a inh,D1 PAM,GALK inhibitor,D1 ag,D1 antagonist,Eya2 phos inh
COc1cccc(CN2c3ccccc3-c3nc(SCC(=O)Nc4cccc(C)c4)ncc3S2(=O)=O)c1,/,-1,/,7,9,/
Cc1c(C(=O)N2CCN(CCc3ccccc3)CC2)oc2ccccc12,-1%,-3,0%,2,-32*,-24%
N#CCc1nc2ccc(S(=O)(=O)N3CCOCC3)cc2s1,1%,1,-3%,39*,9,4%
CC1=C(c2ccc(C)c(C)c2)S(=O)(=O)N(Cc2ccc(C(=O)Nc3cc(F)ccc3F)cc2)C1=O,/,-6,/,4,12,/
CCN(C(=O)Cn1nc(Cc2cccnc2)c2ccccc2c1=O)c1ccccc1F,/,-1,/,0,-5,/
CCc1ccccc1N1CCN(S(=O)(=O)c2ccc(F)c(C)c2)CC1,1%,-2,0%,7,-37*,13%
C=CCn1c(SCC(=O)Nc2cc(C)on2)nc2sc(CC)cc2c1=O,3%,-3,-2%,-3,-42*,14%
COCCNC(=O)CCc1c(C)nc2c(-c3ccc(F)cc3)c(C)nn2c1C,0%,-7,2%,1,-22,17%
CC(C)(C)N1C(=O)c2ccc(C(=O)Nc3ccc(-c4nc5ccccc5[nH]4)cc3)cc2C1=O,0%,0,-1%,4,-14,-3%
CCOc1ccc(-c2c(C(=O)N/N=C/c3ccc(C)o3)nnn2-c2nonc2N)cc1,-2%,-1,8%,0,-9,3%
CCOC(=O)c1cccc(NC(=O)COc2nsnc2N2CCOCC2)c1,-2%,/,1%,25,-6,-5%
O=C(NCCc1nc2ccccc2n1Cc1ccccc1F)c1ccc(F)cc1,/,-4,/,10,-36*,/
N#Cc1cc(C(=O)c2cc(F)ccc2O)cn(Cc2ccccc2)c1=O,9%,-13,-1%,21,-33*,19%
Cc1ccc(Nc2nc(N)nc(CN3CCc4ccccc4C3)n2)cc1,1%,-8,0%,1,-37*,-2%
Cc1cccc(C)c1NC(=O)c1c[nH]c2ccccc12,1%,-11,5%,0,-48*,-4%
O=[N+]([O-])c1ncccc1OCc1ccc(-c2ccccc2)cc1,3%,-7,7%,6,-33*,12%
O=C(CN1CCCN(Cc2ccc(F)cc2Cl)C1=O)NC1CCCCCCC1,3%,-13,2%,3,-5,-10%
Cc1ccc(OCc2nnc(SCC(=O)N3c4ccccc4Sc4ccc(Cl)cc43)o2)cc1,1%,2,0%,1,-32*,-6%
O=C(CSCc1cnn(-c2ccccc2)c1-n1cccc1)NCc1ccccc1F,/,-2,/,9,0,/
